According to PubChem BioAssay:
Values joined by “and” are separate entries in the source; they are usually repeats but may differ in a detail not shown here. Identical values can stand only once. Records with an inconclusive call do not appear. Active and inactive are the calls of the source.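 Rule for the calls, unless noted: active = compounds whose cell count with miR-34 switched on is under 0.7 times the count with it off; inactive = the rest.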

Experiments:
[1] = stimulators of nuclear beta-catenin in C2C12, primary screen, imaging, WNT3A-conditioned medium, mouse C2C12, NPC library (AID 1117326; in the data active = nuclear beta-catenin stimulation mostly above about 4.2%, no sharp cut-off; inactive = mostly below about 10%; note: reference of the scale not given here); details: stronger effect = higher value
[2] = stimulators of insulin release from INS-1E, primary screen, cell-based, 5 mM glucose, NPC library (AID 1117329;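 active = compound raises insulin release from rat beta cells at 5 mM glucose, no numeric limit stated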; note: reference of the scale not given here); details: rat INS-1E insulin secretion, at 10 µM, stronger effect = higher value
[3] = growth inhibition of GSK3B-pretreated HCT116 cells – cell-based, CellTiter-Glo, 0.2 to 20 µM (AID 1117336;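 active = compounds lowering colon cancer cell viability after pretreatment blocking the GSK3B kinase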); details: HCT116 viability after GSK3B inhibitor, at 20 µM, stronger effect = higher value
[4] = inhibition of endothelial tube formation, primary screen, imaging, VEGF stimulated, CD31 staining, tube area, NPC library (AID 1117340;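 active = compound that reduces growth-factor-driven endothelial tube area in a mixed cell culture, no cutoff stated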); details: VEGF-stimulated ADSC/ECFC co-culture, at 10 µM, stronger effect = higher value
[5] = glucagon-like peptide 1 release enhancers, primary assay, NCI-H716 cell line, NPC library (AID 1117341;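 active = compound raises GLP1 secretion from the human gut endocrine cells, with no numeric limit stated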; note: reference of the scale not given here); details: NCI-H716 cells, at 10 µM, stronger effect = higher value
[6] = HCT116 colon cancer cell growth inhibition, primary screen, CellTiter-Glo luminescence, NPC library (AID 1117342;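 active = compounds that lower survival of HCT116 colon cancer cells in the luminescence readout, no numeric limit stated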); details: at 20 µM (top of the series)
[7] = CellTiter-Glo luminescent readout of SW480 viability loss, NPC library primary (AID 1117343;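 active = compounds that lower viability of the colon cancer cells in the luminescence readout, with no numeric limit stated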); details: CellTiter-Glo luminescence; at 20 µM (top of the series) unless noted
[8] = decreased DLD-1 cellular survival, CellTiter-Glo luminescent readout, NPC compound collection, primary HTS (AID 1117346;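 active = compounds that lower survival of DLD-1 colon cancer cells in the luminescence readout, no cutoff given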); details: DLD-1 viability, CellTiter-Glo luminescence; at 20 µM (top of the series)
[9] = growth inhibition of DIPG glioma cells, dose response, cell-based, JHH-DIPG-1, MIPE4.0, CellTiter-Glo, qHTS (AID 1347062; cut-off not given, nearly all actives have AC50 up to about 27 µM;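 note: cells exposed to compound for two days before readout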); details: JHH-DIPG-1 viability, CellTiter-Glo ATP luminescence
[10] = growth inhibition of DIPG glioma cells, dose response, cell-based, SU-DIPG-IV, MIPE4.0, CellTiter-Glo, qHTS (AID 1347063; cut-off not given, nearly all actives have AC50 up to about 30 µM;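 note: compound exposure lasted 48 hours before the viability readout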); details: SU-DIPG-IV viability, CellTiter-Glo ATP luminescence
[11] = JHH-DIPG-1 glioma cell viability, MIPE5.0 library, CellTiter-Glo luminescence, qHTS (AID 1347067; cut-off not given, nearly all actives have AC50 up to about 26 µM;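 note: cells exposed to compound for 48 hours before readout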); details: JHH-DIPG-1 glioma viability, CellTiter-Glo ATP luminescence
[12] = SU-DIPG-XXV glioma cell viability, MIPE5.0 library, qHTS (AID 1347068; cut-off not given, nearly all actives have IC50 up to about 30 µM)
[13] = sensitizers of A549 cells to miR-34 induction, primary screen, imaging, A549 dox-inducible miR-34, nuclei and caspase counts (AID 1347080); details: A549 miR-34 inducible, Hoechst nuclei count, 48 h
[14] = survival rescue of mitochondrial mutant cells in low glucose, primary screen, MELAS cybrids, Rieske KO mouse fibroblasts, CellTiter-Glo (AID 1508586;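 active = mean z-score across replicates of 1.96 or higher in either the MELAS or the Rieske mutant cell line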;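 note: z relative to plate mean and SD of compound and empty wells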)
[15] = viability rescue of complex I mutant cybrids, primary screen, cell-based, galactose medium, ATP luminescence (AID 1645843;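 active = z-score of at least 1.8 in each of two replicates, scored against plate mean and spread of sample wells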;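 note: positive z means more ATP and so rescue of galactose-driven cybrid death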); details: complex I mutant cybrid cells, 72 h, stronger effect = higher value

Cc1c(C(=O)NN2CCCCC2)nn(-c2ccc(Cl)cc2Cl)c1-c1ccc(Cl)cc1
nuclear beta-catenin stimulation ([1]; at 10 µM): -0.4% (inactive) | nuclear beta-catenin stimulation ([1]; stimulation, at 2 µM): -0.1% | insulin secretion stimulation [2]: 3% (inactive) | viability decrease [3]: 109% (active) | tube area decrease [4]: 110% (active) | GLP1 secretion stimulation [5]: 1.2% (inactive) | inhibition of viability [6]: 108% (active) | viability decrease (inhibition) [7]: 130% (active) | viability decrease (inhibition) [8]: 101% (active) | AC50 [9]: 16.6 µM (active) | AC50 [10]: 16.6 µM (active) | AC50 [11]: 18.6 µM (active) | outcome [12]: inactive | fold change ([13]; stronger effect = lower value, cell number ratio, induced over uninduced): 0.783 (inactive) and 0.989 (inactive) | fold change ([13]; measured here: relative caspase fold change +Dox/-Dox): 0.923 and 2.07 | cell count ([13]; measured here: total cells with miR-34 induction, stronger effect = lower value): 4800 and 7920 | cell count ([13]; measured here: total cells without miR-34 induction): 6120 and 8010 | z-score ([14]; MELAS cybrid survival, CellTiter-Glo 48 h, stronger effect = higher value): -1.37 (inactive) and -3.1 (inactive) | z-score ([14]; Rieske KO mouse fibroblast survival, CellTiter-Glo 72 h): 0.317 and -0.818 | z-score [15]: -2.65 (inactive)
